# In the library only some 1.8% were active in any assay of this set; here they are far more common.
# aDG glyco up: activators of alpha-DG glycosylation, primary screen, uHTS, Pro5-aDG cells, AlphaScreen | alpha-DG glycosylation AlphaScreen (IIH6); 0% Pro5, 100% B10-LARGE cell signal | activation, % at 10 µM | 0.22% of 360,000 active | AID 624168, 2012;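 active = activation of at least 8% versus controls, or a plate z-score of at least 8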;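 note: Pro5 are CHO cells carrying HIG-tagged alpha-DG that lacks glycosylation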
# ARNT-TACC3 inh: disruptors of ARNT/TACC3 protein interaction, primary screen, biochemical, AlphaScreen, single concentration. Transforming acidic coiled-coil-containing protein 3 (Homo sapiens), Q9Y6A5. AlphaScreen His-ARNT PAS-B/GST-TACC3 binding, luminescence; TACC3 fragment carries E629A point mutation. inhibition, % at 9.99 µM. 0.66% of 390,000 active;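 active = mean inhibition of replicates at least 50% and at least half of replicates each reaching 50%; inconclusive = half or more replicates reach 50% but mean below 50%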;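 note: 0% = complete ARNT plus TACC3 wells and 100% = ARNT alone without TACC3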
# Mot1-301 SUMO: yeast Mot1-301 growth rescue at high temperature, primary screen, SUMOylation pathway inhibitor project, S. cerevisiae, ATP luminescence, 38.5C; S. cerevisiae Mot1-301 growth rescue; percent above DMSO median, 100 means doubled; growth rescue, % at 18.8 µM; 1% of 320,000 active; AID 2716, 2010;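 active = every valid replicate shows activation above 250% relative to neutral control wells; inactive = the rest, any valid replicate at or below 250%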;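 note: OY570 slx delta 5 strain wells were the positive control but not used for scaling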
# A1 inh: caspase 3/7 activation in MEF A1-2A-BIM cells, primary screen, A1 inhibitor project, cell-based, luminescence, HTS | Caspase-Glo 3/7 luminescence, 3 h; percent of clofoctol response, vehicle zero | 0.066% of 330,000 active | caspase activation, % (no concentration beside the values);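 active = over half of replicate activation scores above 10%, or exactly half above 10 with the replicate mean above 10; inconclusive = replicate mean below 10 yet half the replicates above 10; inactive = over half of replicates below 10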
# AI-2 QS mod: Vibrio harveyi AI-2 quorum sensing modulators, primary screen, JMH597 strain, luminescence/OD600 ratio; Vibrio harveyi JMH597 AI-2 luminescence/OD600 ratio, 9 h; stronger effect = lower value; strain lacks LuxN and CqsS sensors; 0 = neutral-control median; activity change, % at 7.5 µM; 0.4% of 300,000 active; AID 2094, 2009; in the data active = activity change below about -75%, passing the limit was not always enough; inconclusive = no clear call, values can overlap the other calls;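 note: luminescence divided by OD600 gain over 9 h not by final OD600 alone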
# Numbers without * were called inactive; ? = inconclusive; · = not tested or not shown; + = active, no number.
SMILES,aDG glyco up,ARNT-TACC3 inh,Mot1-301 SUMO,A1 inh,AI-2 QS mod
COc1cc([N+](=O)[O-])cc(/C=N/NC(=O)c2ccc(C)nc2)c1O,0,65*,-20,-5,8
CC(C)c1ccc(S(=O)(=O)/N=C2\C=C(NS(=O)(=O)c3ccccc3)C(=O)c3ccccc32)cc1,0,47*,-26,0,87
CC(/C=C/c1ccc2c(c1)OCO2)=N/NC(=O)C1COc2ccccc2O1 (stereo unspecified),·,·,13,-1,38
C=CCc1cccc(CNc2cnc3ccccc3c2)c1O,1,-2,112,-1,-77*
CCOC(=O)c1cc(-c2ccc(C)o2)nn1CCC#N,0,3,347*,0,26
Cc1c(NC(=O)c2cccs2)cccc1-c1nc2ccccc2s1,0,-1,387*,0,21
CC(C)(C)C1=NN=C2c3ccccc3C(=O)C21 (stereo unspecified),0,-5,675*,0,20
c1n[nH]c(NC2=NCCC2)n1,0,61*,5,-1,12
COc1cc2[nH]c(=S)nc(NCCc3ccc(C)cc3)c2cc1OC,4,32,·,·,·
COc1ccc(CN2CCN(c3ncnc4scc(-c5ccc(F)cc5)c34)CC2)cc1,0,48*,16,-1,6
COc1ccc(NC(=O)c2sc(NC(=O)COc3ccccc3)nc2C)cc1,0,-1,5,-7,10
CN1CCN(c2ccc(-c3cccc(NC(=O)COc4ccc(Cl)cc4Cl)c3)nn2)CC1,5.2*,1,-15,-12,4
C[C@H]1CN([C@@H](C)CO)S(=O)(=O)c2ccc(-c3ccccc3)cc2O[C@@H]1CN(C)C(=O)CN(C)C,·,7,·,·,·
Cc1ccc(NC(=O)C2CC2c2ccccc2)c([N+](=O)[O-])c1 (stereo unspecified),0,46*,25,0,8
COc1ccc(C(C)NC(=O)c2ccc(Br)cc2)cc1OC (stereo unspecified),0,-6,-9,-1,14
CCOC(=O)N1CCN(c2ccc(C(=O)c3cccc(F)c3)cc2)CC1,0,-18,-4,-1,21
CCCOc1ccc2c(c1)C(=NN=C(N)N)c1cc(OCCC)ccc1-2,0,12,286*,0,32
N[C@@H](C(=O)N[C@@H]1C(=O)N2C(C(=O)O)=C(Cl)CS[C@H]12)c1ccccc1,0,40*,-22,-1,26
CCOc1ccccc1CNC(=O)CN1C(=O)CSc2ccc(S(=O)(=O)N3CCOCC3)cc21,0,0,-4,-1,22
CCCCc1ccc(NC(=O)N[C@@H](C)C(=O)O)cc1,0,-5,2,0,30
NNc1ccc(S(=O)(=O)N2CCCCC2)cn1,0,54*,-9,0,10
Cc1ccsc1C(=O)OCC(=O)N1CCN(c2ccccc2)CC1,0,-1,-2,0,·
Cc1ccc(S(=O)(=O)N(C)C)cc1NC(=O)CN1CCCC1,0,4,6,-1,8
O=C(O)CCCNS(=O)(=O)Cc1ccccc1,0,5,4,0,18
CC(=NNC(=S)N1CCN(c2ccccn2)CC1)c1nccs1,-1,66*,·,·,·
SMILES,aDG glyco up,ARNT-TACC3 inh,Mot1-301 SUMO,A1 inh,AI-2 QS mod
CCOC(=O)C1CCCN(Cc2nc(CC3CC3)no2)C1 (stereo unspecified),0,-1,+,0,12
CS(=O)(=O)N(CC(=O)NCc1ccc2c(c1)OCO2)Cc1ccc(Cl)cc1,0,-1,10,0,-4
Cn1nccc1C(=O)N1CCN(c2ccccc2Cl)CC1,-1,-8,4,0,-1
CCOc1ccccc1CN1CCNC(=O)C1CC(=O)NCCc1ccccn1 (stereo unspecified),0,2,-21,0,12
O=C(Nn1cc(C(=O)Nc2ccc(F)cc2F)c2ccccc2c1=O)c1cnccn1,1,65*,16,1,6
Cc1cccc(C(=O)N/N=C/c2ccccn2)c1,0,54*,-22,-1,9
C/C(=N/NC(=O)c1ccc(C(C)(C)C)cc1)c1ccccn1,0,65*,2,-4,41
COc1ccc(N2C(=O)C3CCCN3C2c2ccc(Cl)cc2)cc1 (stereo unspecified),0,-13,-16,0,13
COc1ccccc1N=Nc1ccc(O)c2ncccc12,0,66*,-13,-1,12
COc1ccccc1OCC(=O)NNC(=S)NC(=O)c1ccco1,0,0,10,0,72
C[C@H](NC(=O)c1ccccc1)C(=O)Nc1nc(-c2ccccn2)cs1,0,64*,26,1,19
Cc1ccc(C2NC(=O)NC(O)(C(F)(F)F)C2C(=O)c2ccccc2)o1 (stereo unspecified),0,-4,-2,-1,12
CCOc1cc(/C=N/Nc2cc(C)nc(-n3nc(C)cc3C)n2)ccc1O,0,-1,-3,8.6*,13
CC(=O)N/N=C/c1cc(C)n(-c2ccc(Br)cc2)c1C,0,-2,-12,0,9
COc1ccc(CN2C(=O)c3cccnc3C2=O)cc1S(=O)(=O)NCc1ccccc1,0,48*,0,1,34
CCN1CCCC1CNC(=O)Cn1nc(C)n2c(cc3cc(F)ccc32)c1=O (stereo unspecified),0,-5,7,-2,17
O=C(/C(=C(\[O-])c1ccccc1)[n+]1ccc2ccccc2c1)c1ccccc1,0,50*,5,0,8
Nc1nonc1-n1nnc(C(=O)N/N=C/c2ccccn2)c1CNc1ccccc1,0,47*,-10,1,13
CC(=O)NCC(=O)N(C)C(C(=O)Nc1ccc2c(c1)OCCO2)c1ccc(C)cc1 (stereo unspecified),0,-4,-12,-1,8
CCn1c(C)nc2cc(C(=O)NNC(=S)NC(=O)c3ccc(OC)cc3)ccc21,1,30,7,-1,-85*
O=C(COc1ccccc1)NCc1ccco1,0,-8,·,·,·
CS(=O)(=O)N1CCC(Oc2ccccc2C(=O)NC(C2CC2)C2CC2)CC1,0,1,834*,0,21
O=C(O)c1cccc(NC(=S)N/N=C/c2ccccn2)c1,0,66*,-7,-6,8

# Compound activity as filed in PubChem.
